Inconclusive results are not listed. Activity calls are given as the source filed them. The call rests on the fitted dose curve; in most records, active means well fitted cell-killing curve with a large enough effect in the repeat runs; inconclusive means weak or mixed curves, or effect the other way; inactive means flat fitted curve, though single readings scatter.
experiment: cAMP Responsive Elements (CRE) small molecule antagonists, cell-based qHTS assay: qHTS cell viability counter screen (AID 2060913); settings: CRE-bla HEK293T viability, CellTiter-Glo luminescence, 5 h; series mostly up to 92.4 µM; viability change, negative = cytotoxic: at the top concentration; further: nearly all actives have a fitted effect of over 40% in size
Description: U.S. Tox21 Program National Center for Advancing Translational Sciences [NCATS] Division of Preclinical Innovation [DPI] U.S. Environmental Protection Agency [EPA] National Institutes of Environmental Health Sciences [NIEHS] National Toxicology Program [NTP] U.S. Food and Drug Administration [FDA] Tox21 Assay Overview: CREB (cyclic-AMP Responsive Element Binding Protein) is a cellular transcription factor. It binds to certain DNA sequences called cAMP Responsive Elements (CRE) and regulates the transcription of the genes. […] This cell line can be used to find agonists/antagonists of the cyclic AMP signaling pathway. The activation of the report gene under culture conditions can be detected by fluorescence intensity. This cell line has been used to screen the Tox21 10K compound library to identify agonists that induce oxidative stress. The cytotoxicity of the Tox21 compound library against the CRE-bla cell line was tested in parallel by measuring the cell viability using CellTiter-Glo assay (Promega, Madison, WI) in the same wells.
Tox21 Assay Protocol Summary: CRE-bla Hek 293T cells were suspended in assay medium (DMEM containing 10% dialyzed FBS, 0.1 mM NEAA, 1 mM sodium pyruvate and 25 mM HEPES) and dispensed at 2,000 cells/4 uL /well into 1536-well black wall/clear bottom plates using a Multidrop Combi (ThermoFisher Scientific, Waltham, MA) dispenser. After the assay plates were incubated at 37 C/5% CO2 for 18 hrs, 23 nL of compounds dissolved in DMSO, positive controls or DMSO only was transferred to the assay plate by a pintool workstation (Kalypsys, San Diego, CA), followed by addition of 1 uL of 1.25uM NKH477 (0.25 uM as final concentration) in assay medium using a Flying Reagent Dispenser (Aurora Discovery, San Diego, CA). The plates were incubated at 37 C and 5% CO2 for 3 hrs. Then 1 uL of LiveBLAzer B/G FRET substrate (Invitrogen, Carlsbad, CA) was added to each well using Bioraptr Flying Reagent Dispenser (FRD, Aurora Discovery, San Diego, CA). The plates were incubated at room temperature for 2 h, then fluorescence intensities were measured using an Envision plate reader (PerkinElmer, Shelton, CT) at Excitation 405nm, Emission 460nm and 530nm. The % activity was determined from the ratio of 460nm/530nm. For cell viability readout that measures cytotoxicity, 4 uL /well of CellTiter-Glo reagent was added into the assay plates using Bioraptr FRD. After 30 min incubation at room temperature, the luminescence intensity in the assay plates was measured using a ViewLux (PerkinElmer, Shelton, CT) plate reader.
On the % scale 0 is the no-effect control and ±100 the full control effect.

SMILES | viability change, negative = cytotoxic | Potency
CN(C)CC/C=C1\c2ccccc2COc2ccccc21 | 0.0205% [at 42.5 µM] (inactive) | –
CN1[C@@H]2CC[C@H]1CC(NC(=O)n1c(=O)[nH]c3ccccc31)C2 (stereo not given in full) | 0.0535% [at 42.5 µM] (inactive) | –
CCCCCCCCCCCCCCCCC | 3.12% (inactive) | –
O=C(O)c1cc(Br)c(O)c(Br)c1 | 0.797% (inactive) | –
CC(C)(O)c1ccc(CNC(=O)c2cccnc2Oc2ccc(F)cc2)cc1 | 0.0414% (inactive) | –
CCC(=O)OC(C)c1ccccc1 (stereo not given) | -2.37% (inactive) | –
CCO[Si](CCC1CCC2OC2C1)(OCC)OCC (stereo not given) | 5.27% (inactive) | –
c1cc(CN2CCCCC2)cc(OCCCNc2nc3ccccc3s2)c1 | -7.03% [at 42.5 µM] (inactive) | –
Cc1onc(-c2ccccc2Cl)c1C(=O)N[C@@H]1C(=O)N2[C@@H]1SC(C)(C)[C@@H]2C(=O)O | 1.47% [at 42.5 µM] (inactive) | –
NS(=O)(=O)c1ccc(Cl)c(S(N)(=O)=O)c1 | 2.95% [at 42.5 µM] (inactive) | –
CC(CN)CC(C)(C)CCN (stereo not given) | -0.0204% [at 240 µM] (inactive) | –
CC(C)C(=O)C(C)C | -9.28% (inactive) | –
c1ccc2c(c1)-c1ccc3ccc4cccc5cc-2c1c3c45 | -3.9% [at 42.5 µM] (inactive) | –
CC(C(=O)O)c1ccc(C(=O)c2ccccc2)s1 (stereo not given) | 2.88% [at 42.5 µM] (inactive) | –
COc1cccc2c1C(=O)c1c(O)c3c(c(O)c1C2=O)C[C@@](O)(C(=O)CO)C[C@@H]3O[C@H]1C[C@H](N)[C@H](O)[C@H](C)O1 | – | inactive
N#C[C@@H]1CC(F)(F)CN1C(=O)CNC1CC2CCC(C1)N2c1ncccn1 (stereo not given in full) | 2.69% (inactive) | –
O=C(O)c1c2ccccc2cc2ccccc12 | 7.03% (inactive) | –
O=C(O)C1=NN(c2ccc(S(=O)(=O)O)cc2)C(=O)C1 | – | inactive
CCCCC1C(=O)N(c2ccccc2)N(c2ccc(O)cc2)C1=O (stereo not given) | 19.1% [at 42.5 µM] (inactive) | –
N[C@@H](C(=O)N[C@@H]1C(=O)N2C(C(=O)O)=C(Cl)CS[C@H]12)c1ccccc1 | 0.002% [at 8.39 µM] (inactive) | –

SMILES | viability change, negative = cytotoxic | Potency
C[C@@H]1C[C@H]2[C@@H]3CCC4=CC(=O)C=C[C@]4(C)[C@@]3(F)[C@@H](O)C[C@]2(C)[C@@]1(O)C(=O)CO | 6.15% (inactive) | –
CC1=CC[C@H](CC=O)C1(C)C | 0.84% (inactive) | –
CCCCCCCCCCCC(=O)OC[C@@H](O)[C@H]1OC[C@H](OCCO)[C@H]1OCCO | -0.0809% (inactive) | –
CCCCCCCCCCCCCCCCCC(=O)OCC(CC)CCCC (stereo not given) | -0.32% (inactive) | –
C=CCCCCCCCCCC | – | inactive
C=C(C)C(=O)OCCC[Si](OC)(OC)OC | – | inactive
COc1cccc(CCc2ccccc2OCC(CN(C)C)OC(=O)CCC(=O)O)c1 (stereo not given) | -1.32% [at 42.5 µM] (inactive) | –
COC(c1ccccc1)(c1ccccc1)[C@H](Oc1nc(C)cc(C)n1)C(=O)O | -0.0239% [at 42.5 µM] (inactive) | –
c1ccc(-c2ccccc2-c2ccccc2)cc1 | -9.92% (inactive) | –
O=[N+]([O-])c1ccc(NCCO)c(OCCO)c1 | 0.212% (inactive) | –
CC(CN1c2ccccc2Sc2ccccc21)N(C)C (stereo not given) | – | inactive
CC1=C(O)C(=O)OC1C (stereo not given) | -15.6% (inactive) | –
CC(O)C(C)O (stereo not given) | 5.86% (inactive) | –
CC(=O)N[C@@H](CCC(=O)O)C(=O)O | 0.528% [at 42.5 µM] (inactive) | –
N=C(N=C(N)N)N1CCOCC1 | -0.378% [at 42.5 µM] (inactive) | –
CC(=O)Oc1ccc(C)cc1 | – | inactive
CC1(C)SC(C)(C)SC(C)(C)S1 | 3.38% (inactive) | –
O=C(Nc1ccc(Cl)c(Cl)c1)C1CC1 | -9.05% [at 42.5 µM] (inactive) | –
COc1ccc(N)c(C)c1 | – | inactive
CCc1cccc(N(C)C(N)=Nc2cccc3ccccc23)c1 | -8.83% [at 42.5 µM] (inactive) | –

Source: PubChem BioAssay (Tox21)
